# Measured values reported in PubChem BioAssay (NCI).
# About 83,000 compounds went through this panel and 20% of them were active in at least one assay; those are over-represented in the sample as a whole.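 Values shown are percent growth following 48 h exposure of cells in 96-well plates to a single concentration of compound; below 10 was considered active.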 Active and inactive are the calls of the source.
# System: NCI-H322M lung
# Test: NCI-60 one-dose screen, 48 h (100 = growth as untreated, 0 = no growth, -100 = all killed)
# Conditions: 10 µM
row,Structure (SMILES),growth
1,COc1cc2cc(C(=O)N3C[C@@H](CCl)c4c3cc(OC(=O)N3CCN(C)[C@@H]5CSSC[C@H]53)c3ccccc43)[nH]c2c(OC)c1OC,-12.4% (active)
2,CC1=C(CCC=O)C2=C(C)C3(CC3)[C@@](C)(O)C(=O)C2=C1,-84.9% (active)
3,COC(=O)C[C@](O)(CCC(C)C)C(=O)O[C@@H]1C(OC)=C[C@]23CCCN2CCc2cc4c(cc2[C@H]13)OCO4,-25.1% (active)
4,O=C(/C=C/c1ccc(Cl)cc1)c1nc2ccccc2n1Cc1ccc(F)cc1,53.5% (inactive)
5,CC[C@]12C=CCN3CC[C@@]4(c5ccc(OC)cc5N(C)[C@H]4[C@@](O)(C(=O)OC)[C@@H]1OC(=O)CCC[P+](C1CCCCC1)(C1CCCCC1)C1CCCCC1)[C@@H]32,24.5% (inactive)
6,CC1=C2C(=C[C@@](C)(COP(=O)(Oc3ccccc3)Oc3ccccc3)[C@@H]2O)C(=O)[C@@](C)(O)C12CC2,-59.5% (active)
7,CC(=O)Oc1ccccc1C(=O)NC([Se])=NC1CCCCC1,0.722% (active)
8,CCOP(=O)(CC(F)(F)C(F)(F)F)OCC,100% (inactive)
9,CC(C)C[C@H](NC(=O)CNC(=O)C[C@H]1O[C@@H]2OC3(C)CC[C@H]4[C@H](C)CC[C@@H]([C@H]1C)[C@@]24OO3)B(O)O,51.6% (inactive)
10,C[C@H]1[C@@H](Oc2ccc(-c3cn(-c4ccnc5cc(Cl)ccc45)nn3)cc2)O[C@@H]2OC3(C)CC[C@H]4[C@H](C)CC[C@@H]1[C@@]24OO3,69.3% (inactive)
11,C[C@H]1[C@H](OC(=O)CCC(=O)N(CCCc2cn(-c3ccc([N+](=O)[O-])cc3)nn2)CCNc2ccnc3cc(Cl)ccc23)O[C@@H]2OC3(C)CC[C@H]4[C@H](C)CC[C@@H]1[C@@]24OO3,81.5% (inactive)
12,COc1cc2cc(C(=O)N3C[C@@H](CCl)c4c3cc(OC(=O)N3CCN(C)[C@@H]5CSSC[C@@H]53)c3ccccc43)[nH]c2c(OC)c1OC,-7.87% (active)
13,COc1cc2cc(C(=O)N3C[C@@H](CCl)c4c3cc(OC(=O)N3CCN(C(=O)CCC(=O)N5CCN(C)CC5)[C@@H]5CSSC[C@@H]53)c3ccccc43)[nH]c2c(OC)c1OC,-7.14% (active)
14,COC(=O)c1ccc(-n2cc(CCCN(CCNc3ccnc4cc(Cl)ccc34)C(=O)CCC(=O)O[C@@H]3O[C@@H]4OC5(C)CC[C@H]6[C@H](C)CC[C@@H]([C@H]3C)[C@@]46OO5)nn2)cc1,71% (inactive)
15,O=C([Se]C1C=CCCC1)c1ccc(C(=O)[Se]C2C=CCCC2)s1 (stereo not given),-28.5% (active)
16,O=C(/C=C/c1cccc(Br)c1)c1nc2ccccc2n1Cc1ccc(F)cc1,75.8% (inactive)
17,CC[C@]12C=CCN3CC[C@@]4(c5ccc(OC)cc5N(C)[C@H]4[C@@](O)(C(=O)OC)[C@@H]1OC(=O)CCC[P+](c1ccc(C)cc1)(c1ccc(C)cc1)c1ccc(C)cc1)[C@@H]32,-98.4% (active)
18,O=C(NC([Se])=NC1CCCCC1)c1ccccc1,4.78% (active)
19,O=C(/C=C/c1ccc(F)cc1)c1nc2ccccc2n1Cc1ccc(F)cc1,40.5% (inactive)
20,O=C(/C=C/c1ccccc1)c1nc2ccccc2n1Cc1ccc(Br)cc1,-6.79% (active)
21,C=CC[Se]C(=O)c1cncc(C(=O)[Se]CC=C)c1,-46.2% (active)
22,COc1ccc(OC)c(/C=C/C(=O)c2nc3ccccc3n2Cc2ccc(F)cc2)c1,6.69% (active)
23,O=C(/C=C/c1ccc(F)cc1)c1nc2ccccc2n1Cc1ccc(Br)cc1,-24.8% (active)
24,CC[C@]12C=CCN3CC[C@@]4(c5ccc(OC)cc5N(C)[C@H]4[C@@](O)(C(=O)OC)[C@@H]1OC(=O)CCCC[P+](c1ccc(C)cc1)(c1ccc(C)cc1)c1ccc(C)cc1)[C@@H]32,-97.6% (active)
25,CC(C)N=C([Se])NC(=O)c1cccs1,-2.73% (active)
26,CC1=C(CCC=NNC(N)=O)C2=C(C)C3(CC3)[C@@](C)(O)C(=O)C2=C1,-13% (active)
27,Cc1ccc2[nH]c(=S)n(-c3ccc(F)cc3)c(=O)c2c1,99% (inactive)
28,C#CC[Se]C(=O)c1ccc2n[se]nc2c1,12% (inactive)
29,CC1=C(COCCOC(=O)c2ccc(S(=O)(=O)F)cc2)C2=C(C)C3(CC3)[C@@](C)(O)C(=O)C2=C1,-25.8% (active)
30,CC12CCC3(CCC(=O)NCCCNc4ccnc5cc(Cl)ccc45)[C@@](C)(OO[C@]3(C)O1)O2,27.5% (inactive)
